Measured values taken from PubChem BioAssay (NCATS).
Results filed as inconclusive are left out. A call without a number means that no potency is given here. The source made the active and inactive calls. Calls follow the shape of the dose curve; as a rule, active = well fitted cell-killing curve with a large enough effect; inconclusive = small, poorly fitted or top-dose-only effect, or effect the other way; inactive = no such curve, though single readings can be large or run the other way.

What was measured:
[1] = Quantitative High-Throughput drug screen in 47 multiple myeloma cell lines against the NCATS MIPE library collection: OPM2_DSMZ cell viability assay (AID 1919872); also: nearly all actives have a fitted effect of over 30% in size
Summary of the method: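 CellTiter-Glo ATP luminescence gave viability after 48 h compound treatment at 37C of 500 multiple myeloma cells per well. Normalisation used DMSO-only wells as 100% and media-only wells as 0% viability; primary qHTS of approved and investigational drugs.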

[2] = Quantitative High-Throughput drug screen in 47 multiple myeloma cell lines against the NCATS MIPE library collection: KMS11_JCRBsus cell viability assay (AID 1919873); also: nearly all actives have a fitted effect of over 50% in size
Summary of the method: (§1)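 Myeloma cells (500/well) treated with MIPE 4.0 compounds for 48 h at 37 °C, 5% CO2. Viability read as ATP via CellTiter-Glo luminescence after 5 min at RT; DMSO-only wells = 100%, media-only = 0% viability.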

[3] = Quantitative High-Throughput drug screen in 47 multiple myeloma cell lines against the NCATS MIPE library collection: KMS28BM_JCRB cell viability assay (AID 1919874); also: nearly all actives have a fitted effect of over 35% in size
Summary of the method: as §1
Potency is read from the fitted curve at half-maximal effect.

SMILES: Cn1cc(-c2ccc3nnc(C(F)(F)c4ccc5ncccc5c4)n3n2)cn1
- Potency [1]: inactive
- Potency [2]: inactive
- Potency [3]: inactive

SMILES: NCCCC(N)(C(=O)O)C(F)F (stereo not given)
- Potency [1]: inactive
- Potency [2]: 18.7 µM (active)
- Potency [3]: inactive

SMILES: NC(=O)c1ccc(I)c([N+](=O)[O-])c1
- Potency [1]: inactive
- Potency [2]: inactive
- Potency [3]: inactive

SMILES: CCn1c(-c2nonc2N)nc2cnc(Oc3cccc(NC(=O)c4ccc(OCCN5CCOCC5)cc4)c3)cc21
- Potency [2]: 11.8 µM (active)
- Potency [3]: 5.26 µM (active)

SMILES: CCC(C)(C)C(=O)O[C@H]1C[C@@H](C)C=C2C=C[C@H](C)[C@H](CC[C@@H]3C[C@@H](O)CC(=O)O3)[C@H]21
- Potency [2]: 13.2 µM (active)

SMILES: CC(C=CC1=C(C)CCCC1(C)C)=CC=CC(C)=CC(=O)O
- Potency [3]: inactive

SMILES: Nc1cccc(S(=O)(=O)N2CCCN(S(=O)(=O)c3ccc4c(c3)OCCO4)CC2)c1
- Potency [1]: inactive
- Potency [3]: inactive

SMILES: CNC[C@H](O)c1cccc(O)c1
- Potency [1]: inactive
- Potency [2]: inactive
- Potency [3]: inactive

SMILES: COc1ccccc1[C@H](c1cccc2ccccc12)[C@@](C)(C#N)C(=O)N1CCC(c2cccc(C(F)(F)F)c2)CC1
- Potency [1]: 8.33 µM (active)
- Potency [2]: 1.05 µM (active)
- Potency [3]: 4.18 µM (active)

SMILES: NC(=O)c1ccc(-c2nc(-c3ccc4c(c3)OCCO4)c(-c3ccccn3)[nH]2)cc1
- Potency [1]: 14.8 µM (active)
- Potency [2]: inactive
- Potency [3]: inactive

SMILES: Cc1c(CCOc2ccc(C(=O)O)cc2)c2cc(Cl)ccc2n1C(c1ccccc1)c1ccccc1
- Potency [2]: inactive
